Compound activity from PubChem.
Shown are actives, neighbours in structure and some others; about 2.2% of the full set was active somewhere.
Abeta yeast res: compounds reversing amyloid beta toxicity in yeast; hit rate 0.063% among 410,000; yeast expressing A-beta42, growth rescue, OD600, 48 h; response scale: 0% DMSO, 100% iron-clioquinol control; Potency, µM (top dose mostly 46.1 µM), most hits filed as activators; further: nearly all actives have a fitted effect of over 55% in size
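Yeast growth medium received pinned compounds, then yeast cells expressing toxic A-beta were added; plates incubated at 30 C for 48 hr. Growth read as absorbance at 600 nm, normalized to DMSO and equimolar FeCl3 plus clioquinol controls.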
TDP43 rescue: TDP-43 toxicity inhibition in yeast; TDP-43 expressing yeast growth rescue, BacTiter-Glo, 24 h; Potency, µM (top dose mostly 46.1 µM), for the others: at the highest dose growth rescue (activation), most hits filed as activators; hit rate 1.8% among 410,000; AID 652104; further: % of control where 0% means no effect; nearly all actives have a fitted effect of over 50% in size
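Galactose-induced TDP-43 yeast, OD600=0.02, compound pinned; 24 hr, 30 deg C; BacTiter-Glo luminescence for growth. Inhibitors of TDP-43 toxicity read as activators.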
aSyn yeast inh: inhibitors of alpha-synuclein toxicity in yeast. Potency, µM (highest dose often 46.1 µM), inactives show at the top dose growth rescue (activation), usual class: activators. Yeast expressing alpha-synuclein, growth rescue, BacTiter-Glo, 24 h. hit rate 0.14% among 370,000; further: % of control where 0% means no effect; nearly all actives have a fitted effect of over 65% in size
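Readout is rescue of growth in alpha-synuclein-expressing yeast, so inhibitors of toxicity appear as activators. Growth after 24 hr at 30 deg C in galactose medium is quantified by luminescence.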
Mito fusion act: inhibitors of mitochondrial division or activators of mitochondrial fusion; S. cerevisiae fusion-defective mutant growth rescue, CellTiterGlo 48 h; Potency, µM (titrated, usually from 46.1 µM), for inactives: at the top dose growth rescue (activation), actives largely listed as activators; hit rate 0.23% among 320,000; AID 485298; further: % of control where 0% means no effect; nearly all actives have a fitted effect of over 45% in size
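Luminescent cell viability in 1536-well qHTS format served as the measure of rescued growth in ts fusion-mutant S. cerevisiae cultured on non-fermentable YPEG for 48 hours at 37C.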
FUS suppressor: suppressors of FUS proteinopathy in yeast | hit rate 0.24% among 390,000 | S. cerevisiae FUS-expressing, growth rescue, OD600, 24 h | AID 1347120 | Potency, µM (top dose mostly 76.6 µM), usual class: activators;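 further: plate controls were DMSO vehicle for no effect and reference control for full effect; nearly all actives have a fitted effect of over 55% in size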
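Yeast expressing FUS under galactose induction, OD 0.005 in 2% galactose medium; compounds in a dilution series, 24 h at 30C. Growth rescue by absorbance at 600 nm; CP55940 positive control, DMSO negative.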
* marks the source's active call; other numbers are inactive results; i = inactive; u = inconclusive; x = no result given; [ ] = dose if it differs, or a comment. The call rests on the fitted dose curve; in most records, active means well fitted curve in the direction sought with a large enough effect; inconclusive means small, poorly fitted or top-dose-only effect, or another doubt; inactive means no such curve, though single readings can be large; an effect the other way counts as inactive or inconclusive. Potency means the concentration at half of the fitted maximal effect.

SMILES	Abeta yeast res	TDP43 rescue	aSyn yeast inh	Mito fusion act	FUS suppressor
CCC(C)N=Cc1c(NCc2ccco2)nc2c(C)cccn2c1=O (stereo not drawn)	i	17.8µM*	2.1%	19.2%	i
CCOc1ccccc1NC(=S)NC(=O)C1CCCCC1	7.08µM*	20.2%	-25.8%	0.0%	i
Cc1ccc(CNC(=O)COc2cc(O)c3c(c2)OC(C)(C)CC3=O)cc1	i	12.6µM*	9.0%	0.3%	u
COc1ccc2nc(N(Cc3cccnc3)C(=O)CCc3ccccc3)sc2c1	i	25.4%	x	x	i
COc1ccc(NC(=O)CCn2c(=O)c3cccn3c3ccccc32)cc1	i	5.4%	-1.8%	-0.6%	i
O=S(=O)(c1ccc(Br)cc1)c1nnn2c1nc(NCCc1ccccc1)c1sccc12	i	-1.2%	x	x	i
C(/C=C\c1ccco1)=NN1CCN(Cc2cccc3ccccc23)CC1	x	x	x	x	i
O=S1(=O)C=CCN1Cc1cn(Cc2cccc(C(F)(F)F)c2)nn1	x	x	x	x	i
O=C(O)c1ccc(C(=O)Nc2cccc3cccnc23)cc1	x	x	7.7%	x	x
CC(=O)NC(=S)Nc1cccc([N+](=O)[O-])c1	i	u	4.2%	-2.8%	i
Cc1ccc(-n2ncc3c(NCc4ccccc4)ncnc32)cc1	i	9.3%	-3.0%	-1.8%	i
Cc1cccc(NC(=O)Cn2c(=O)c3cccn3c3ccccc32)c1C	i	1.2%	x	x	i
Cc1scc(C(=O)N2CCN(c3ccc(Cl)cc3)CC2)c1C	i	14.1µM*	6.6%	0.0%	i
Cc1ccccc1S(=O)(=O)Nc1nc2ccccc2nc1Cl	i	10µM*	-9.7%	23.8%	i
c1cncc(-c2nnc(SCc3cccc4ccccc34)o2)c1	i	15.8µM*	10.0%	15.5%	i
CCC1CCCCN1C(=O)CSc1n[nH]c(-c2ccccc2)n1 (stereo not drawn)	i	-5.2%	x	x	i
CCOC(=O)C1=C(COC(=O)c2ccc([N+](=O)[O-])s2)NC(=O)NC1C (stereo not drawn)	i	20µM*	-73.8%	x	i
CCOc1ccc(CNC(=O)CSc2c3c(nc4ccc(Cl)cc24)CCCC3)cc1	i	20.3%	x	x	i
Cc1ccc(-n2ncc3c(NC4CCCC4)ncnc32)cc1	i	1.26µM*	x	x	i
CC[C@]12c3[nH]c4cc(-c5ccco5)ccc4c3CCN1C(=O)[C@@H](CC(=O)NCc1ccc(OC)c(OC)c1)C[C@@H]2C(=O)N1CCN(C(=O)c2ccco2)CC1	i	18.6%	4.1%	x	35.5µM*
C=CCN1c2ccc(Br)cc2C(=O)CS1(=O)=O	i	20µM*	3.8%	-2.9%	i
O=C(NNC(=O)C(Cl)Cl)c1cnn(-c2ccccc2)c1C(F)(F)F	i	-2.4%	15.8µM*	-1.2%	i
CC(=O)c1ccc(NC(=O)c2ccc([N+](=O)[O-])o2)cc1	i	15.8µM*	-52.8%	-18.7%	i
CNc1c(Br)cc(/C=C2\C=C(C(O)c3cc(Br)c(NC)c(Br)c3)c3ccccc32)cc1Br (stereo not drawn)	x	x	-0.4%	x	x
CCc1ccc(NC(=O)CSc2nnc(-c3ccc(N)cc3)n2C)cc1	x	x	-0.9%	x	x
SMILES	Abeta yeast res	TDP43 rescue	aSyn yeast inh	Mito fusion act	FUS suppressor
CCCCCCSc1ccc(-c2nc3ccc(Cl)cn3c2NCCCC)cc1OC	i	16.9%	-2.4%	x	i
Cc1nnc(NC(=O)c2ccc3ccccc3c2)o1	15.8µM*	u	u	3.4%	i
O=[N+]([O-])c1ccc(Sc2cccc[n+]2[O-])c2nonc12	i	u	0.562µM*	-28.5%	i
COc1ccc(NC(=O)c2cc(-c3cc(F)ccc3OC)n[nH]2)cn1	i	20µM*	-22.7%	x	i
N#Cc1c(-c2ccc([N+](=O)[O-])cc2)nc2n(c1=O)CCS2	i	4.4%	-3.3%	u	i
Cc1ccc(C)c(S(=O)(=O)N2CCN(c3nc(-c4cccnc4)nc4ccccc34)CC2)c1	i	15.8µM*	8.6%	u	i
c1ccc(-n2ncc3c(NC4CCCC4)ncnc32)cc1	i	u	x	x	i
COc1ccc(OC)c(-c2csc(NC(=O)Cn3[nH]c(=O)c4ccccc4c3=O)n2)c1	i	-20.1%	-2.6%	9.4%	39.8µM*
O=[N+]([O-])c1ccc(OCc2cnc(Cl)s2)c([N+](=O)[O-])c1	i	11.2µM*	3.0%	-6.3%	i
Cc1cc(Nc2ccc(Br)cc2)n2nc(-c3ccccc3C)nc2n1	i	14.1µM*	x	x	i
COc1ccc(C2c3cc(OC)c(OC)cc3CC(=O)N2c2ccc(C)c(F)c2)cc1 (stereo not drawn)	i	3.5%	x	x	u
CCC(=O)N1CCc2cc(Br)cc(S(=O)(=O)N3CCCC(C(=O)Nc4ccc(C)c(F)c4)C3)c21 (stereo not drawn)	i	-11.7%	x	x	i
CC(=O)Oc1cc2c(c3ccccc13)CCC2=O	i	u	24.9%	x	i
Cc1ccc2nc(-c3ccccc3)c(Cc3cccc(Cl)c3)n2c1	i	7.7%	-1.3%	x	i
Cc1nc(C)c(-c2ccc(SCc3cccc(F)c3)nn2)s1	i	20µM*	-8.1%	u	i
CCN1CCN(C(=O)CS(=O)(=O)Cc2nc(-c3ccccc3C)oc2C)CC1	i	-17.3%	-4.6%	2.6%	i
COC(=O)C[C@@H]1CC[C@H]2[C@@H](COc3ccc(NC(=O)c4cc(C)on4)cc3C(=O)N2C)O1	x	x	x	x	i
CCOC(=O)[C@]12CCCC3=C1N(CCC3)C(=O)[C@@H](CC(=O)NCc1cccc3ccccc13)C2	x	x	x	x	i
COc1cc2nc(SCc3ccc(C)cc3)n3nc(CCn4nc(C)cc4C)nc3c2cc1OC	i	-6.8%	x	x	i
CCN1CCSc2ccc(C(=O)NCc3ccccc3C)cc21	i	35.5µM*	0.8%	-3.6%	i
